Test results from PubChem BioAssay (EPA / NIEHS).
Calls of active or inactive are those of the source. The calls were made as follows: active = hit-call score of the fitted dose curve at least 0.9, where 1 is the maximum; inactive = score below 0.9.

What was measured:
[1] = APR_HepG2_P-H2AX_72hr: Apredica 72-hour HepG2 Assay for H2AX Phosphorylation (AID 2282916); conditions: imaging, actives raise or lower the signal;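 also: phospho-histone H2A.x immunostain intensity per cell marking DNA damage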
In short: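 HepG2 cells treated 72 h at 0.39–200 uM, 0.5% DMSO final, duplicates. Formaldehyde-fixed, Triton-permeabilised, immunostained for phospho-H2A.x with Hoechst; fluorescence imaged at 20x, bidirectional fit versus DMSO.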

[2] = APR_HepG2_MitoMembPot_72hr: Apredica 72-hour HepG2 Assay for Mitochondrial Membrane Potential (AID 2282917); conditions: imaging, actives raise or lower the signal
In short: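 HepG2 cells exposed 72 h to compounds at 0.39–200 uM (0.5% v/v DMSO, duplicates); MitoTracker Red CMXRos 250 nM loaded 30 min before 3.7% formaldehyde fixation, imaged by HCS fluorescence. Bidirectional fit versus DMSO.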

[3] = APR_HepG2_MitoticArrest_72hr: Apredica 72-hour HepG2 Assay for Mitotic Arrest (AID 2282918); conditions: high-content imaging, actives raise or lower the signal
In short: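 HepG2 cells were exposed for 72 hr to compound at 0.39–200 uM (10 concentrations, duplicate) in 0.5% v/v DMSO, fixed in 3.7% formaldehyde, immunostained for phospho-histone H3 with Hoechst 33342 and imaged by high-content fluorescence; bidirectional fits versus DMSO.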

[4] = APR_HepG2_MicrotubuleCSK_72hr: Apredica 72-hour HepG2 Assay for Microtubule CSK Stabilty (AID 2282919); conditions: HepG2 microtubule cytoskeleton, high-content imaging, actives raise or lower the signal
In short: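 HepG2 human liver cells were dosed for 72 h at ten concentrations from 0.39 to 200 uM in duplicate (0.5% v/v DMSO final). Fixed, permeabilized cells were immunostained for alpha-tubulin (Cy5) with a Hoechst counterstain and imaged at 20x.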

[5] = APR_HepG2_P-H2AX_24hr: Apredica 24-hour HepG2 Assay for H2AX Phosphorylation (AID 2282920); conditions: high-content imaging, actives raise or lower the signal
In short: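 HepG2 human liver cells were exposed for 24 hr to compounds at 0.39–200 uM in duplicate, with 0.5% v/v DMSO final. Fixed cells were immunostained for phospho-histone H2A.x plus Hoechst 33342, imaged by HCS fluorescence, and fitted bidirectionally against DMSO.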

[6] = APR_HepG2_StressKinase_72hr: Apredica 72-hour HepG2 Assay for Stress Kinase (AID 2282921); conditions: HepG2 stress kinase (phospho-c-Jun) imaging, actives raise or lower the signal
In short: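 HepG2 cells treated 72 hr with 0.39–200 uM compound, 0.5% v/v DMSO, duplicate wells. After formaldehyde fixation and Triton permeabilization, stained with anti-phospho-c-Jun (1:500) and Cy3 secondary, imaged at 20x. Fitted in both directions against DMSO.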

[7] = APR_HepG2_StressKinase_24hr: Apredica 24-hour HepG2 Assay for Stress Kinase (AID 2282922); conditions: HepG2 stress kinase (phospho-c-Jun) imaging, actives raise or lower the signal
In short: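 HepG2 cells exposed 24 hr to compound at 0.39–200 uM (10 concentrations, duplicate), 0.5% v/v DMSO final. Fixed in 3.7% formaldehyde, permeabilized with Triton X-100, immunolabeled for phospho-c-Jun with Hoechst 33342; HCS fluorescence imaging, bidirectional fit versus DMSO.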

[8] = APR_HepG2_p53Act_72hr: Apredica 72-hour HepG2 Assay for p53 Activation (AID 2282923); conditions: high-content imaging, actives raise or lower the signal;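 also: average cellular p53 protein immunofluorescence intensity in HepG2 cells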
In short: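 HepG2 cells exposed 72 h to 0.39–200 uM in 0.5% DMSO, duplicates. Fixed, permeabilized cells immunostained for p53 (Cy5) with Hoechst; imaged at 20x, fluorescence analyzed bidirectionally against DMSO.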

[9] = APR_HepG2_MitoMass_72hr: Apredica 72-hour HepG2 Assay for Mitochondrial Mass (AID 2282924); conditions: high-content imaging, actives raise or lower the signal;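 also: MitoTracker Red CMXRos stain intensity per cell imaged as mitochondrial mass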
In short: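 HepG2 cells were exposed for 72 hr to compounds at 0.39–200 uM (ten concentrations, duplicate, 0.5% v/v DMSO final). Live cells were stained with 250 nM MitoTracker Red CMXRos for 30 min, then fixed in 3.7% formaldehyde and imaged by HCS fluorescence.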

[10] = ATG_CRE_CIS: Attagene CIS-FACTORIAL HepG2 Assay for human cAMP Responsive Element (CRE) binding protein 3 (AID 2282926); conditions: HepG2 CRE cis-reporter, Attagene multiplexed mRNA; actives raise or lower the signal
In short: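 HepG2 cells transiently transfected with a multiplexed reporter library (CRE-driven unit among them) were dosed for 24 h. Reporter mRNA was quantified by RT-PCR, fluorescent labelling, HpaI digestion and capillary electrophoresis, with bidirectional fitting against DMSO baseline.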

[11] = target: CCAAT/enhancer-binding protein beta (Homo sapiens) (UniProt P17676); test: ATG_C_EBP_CIS: Attagene CIS-FACTORIAL HepG2 Assay for human CCAAT/Enhancer Binding Protein (C/EBP) beta (AID 2282927); conditions: HepG2 Attagene cis-factorial transcription factor reporter; actives raise or lower the signal
CCAAT/enhancer-binding protein beta (Homo sapiens), sequence (P17676 whole entry, looked up): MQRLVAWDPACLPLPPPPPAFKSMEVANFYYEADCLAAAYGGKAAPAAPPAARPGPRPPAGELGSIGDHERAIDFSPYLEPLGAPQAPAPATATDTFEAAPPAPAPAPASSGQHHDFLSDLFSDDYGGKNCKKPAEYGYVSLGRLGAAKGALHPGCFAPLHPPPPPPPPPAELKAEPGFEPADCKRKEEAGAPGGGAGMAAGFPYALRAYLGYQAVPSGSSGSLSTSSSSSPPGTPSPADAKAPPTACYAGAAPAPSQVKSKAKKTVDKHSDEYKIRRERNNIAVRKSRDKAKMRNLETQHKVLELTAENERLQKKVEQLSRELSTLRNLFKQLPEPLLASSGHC
In short: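 Following a 24 h incubation with test chemical, transfected HepG2 cells yielded RNA whose reporter transcripts were quantified by RT-PCR and fluorescent capillary electrophoresis, with DMSO serving as baseline for bidirectional fitting.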

[12] = ATG_DR4_LXR_CIS: Attagene CIS-FACTORIAL HepG2 Assay for human Liver X Receptor (LXR), DR4 submotif (AID 2282929); conditions: HepG2 Attagene DR4 cis-reporter, mRNA transcription; actives raise or lower the signal
In short: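 Readout: reporter transcript fluorescence after RT-PCR and capillary electrophoresis, fitted bidirectionally against DMSO controls. Human HepG2 liver cells carried transiently transfected multiplexed reporter constructs; endogenous transcription factor activity measured 24 h post-dosing.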

[13] = ATG_AP_1_CIS: Attagene CIS-FACTORIAL HepG2 Assay for human Activator Protein 1 (AP-1) (AID 2282931); conditions: HepG2 Attagene cis-factorial AP-1 reporter mRNA; actives raise or lower the signal
In short: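 Reporter transcripts were measured 24 h after dosing by RT-PCR and capillary electrophoresis of fluorescent fragments. Cells: HepG2 carrying transfected cis-regulated reporter constructs reading endogenous factor activity. Gain or loss fitted against DMSO.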

[14] = ATG_AP_2_CIS: Attagene CIS-FACTORIAL HepG2 Assay for human Activator Protein 2 (AP-2) (AID 2282932); conditions: HepG2 AP-2 cis-reporter, Attagene transcription factor profiling; actives raise or lower the signal
In short: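 Bidirectional curve fitting against DMSO was applied to reporter mRNA signals from HepG2 cells 24 h after dosing. Cis-promoter reporter units, transiently transfected, were read by RT-PCR plus capillary electrophoresis.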

[15] = ATG_BRE_CIS: Attagene CIS-FACTORIAL HepG2 Assay for human Bone Morphogenetic Protein (BMP) Response Element (BRE) (AID 2282933); conditions: HepG2 BMP response element reporter, Attagene transcription factor profiling; actives raise or lower the signal
In short: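 After a 24 h chemical treatment, transiently transfected HepG2 cells were lysed for RNA; reporter transcripts were quantified by fluorescent RT-PCR and capillary electrophoresis, normalised to DMSO.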

[16] = target: Retinoic acid receptor alpha (Homo sapiens) (UniProt P10276); test: ATG_DR5_RAR_CIS: Attagene CIS-FACTORIAL HepG2 Assay for human Retinoic Acid Receptor Alpha (RARE), DR5 submotif (AID 2282934); conditions: HepG2 Attagene cis-factorial RARE DR5 reporter, mRNA; actives raise or lower the signal;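 as to AC50: reporter responds to endogenous RAR alpha beta and gamma in HepG2 not RARA alone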
Retinoic acid receptor alpha (Homo sapiens), sequence (P10276 whole entry, looked up): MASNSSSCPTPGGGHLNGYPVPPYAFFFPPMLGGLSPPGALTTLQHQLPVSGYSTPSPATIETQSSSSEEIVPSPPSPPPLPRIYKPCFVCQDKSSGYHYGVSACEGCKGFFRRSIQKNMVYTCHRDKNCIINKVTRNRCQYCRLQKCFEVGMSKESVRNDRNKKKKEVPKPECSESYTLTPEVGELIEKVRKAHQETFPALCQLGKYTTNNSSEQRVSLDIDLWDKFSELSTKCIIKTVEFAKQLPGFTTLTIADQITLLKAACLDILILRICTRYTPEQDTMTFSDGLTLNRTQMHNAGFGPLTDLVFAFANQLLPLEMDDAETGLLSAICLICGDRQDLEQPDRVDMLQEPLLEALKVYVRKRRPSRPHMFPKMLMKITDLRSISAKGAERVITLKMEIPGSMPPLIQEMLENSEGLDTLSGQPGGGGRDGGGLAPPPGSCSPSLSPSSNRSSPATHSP
In short: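 Endpoint fitted in both directions relative to DMSO as negative control. It reflects DR5 cis-element reporter mRNA induction in transiently transfected HepG2 cells, measured 24 h after dosing through RT-PCR and fluorescent capillary electrophoresis.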

[17] = APR_HepG2_NuclearSize_72hr: Apredica 72-hour HepG2 Assay for Nuclear Size (AID 2282925); conditions: high-content imaging, actives raise or lower the signal
In short: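 HepG2 cells were exposed to compounds at ten concentrations from 0.39 to 200 uM (duplicate, 0.5% DMSO final) for 72 hr. After fixation in 3.7% formaldehyde, nuclei were stained with Hoechst 33342 (2 ug/mL) and imaged at 20x.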

[18] = ATG_CMV_CIS: Attagene CIS-FACTORIAL HepG2 Assay for human CMV (Internal Marker) (AID 2282928); conditions: HepG2 CMV promoter reporter, transcription factor profiling; actives raise or lower the signal;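 also: endpoint acts as a background internal control marker rather than a target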
In short: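 Endogenous transcription factor activity read in HepG2 via transfected cis-promoter reporter units. After 24 h dosing, reporter mRNA measured by RT-PCR/capillary electrophoresis; gain or loss of signal fit relative to DMSO.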

[19] = target: Aryl hydrocarbon receptor (Homo sapiens) (UniProt P35869); test: ATG_Ahr_CIS: Attagene CIS-FACTORIAL HepG2 Assay for human Aryl Hydrocarbon Receptor (Ahr) (AID 2282930); conditions: HepG2 AhR cis-factorial reporter transcription; actives raise or lower the signal
Aryl hydrocarbon receptor (Homo sapiens), sequence (P35869 whole entry, looked up): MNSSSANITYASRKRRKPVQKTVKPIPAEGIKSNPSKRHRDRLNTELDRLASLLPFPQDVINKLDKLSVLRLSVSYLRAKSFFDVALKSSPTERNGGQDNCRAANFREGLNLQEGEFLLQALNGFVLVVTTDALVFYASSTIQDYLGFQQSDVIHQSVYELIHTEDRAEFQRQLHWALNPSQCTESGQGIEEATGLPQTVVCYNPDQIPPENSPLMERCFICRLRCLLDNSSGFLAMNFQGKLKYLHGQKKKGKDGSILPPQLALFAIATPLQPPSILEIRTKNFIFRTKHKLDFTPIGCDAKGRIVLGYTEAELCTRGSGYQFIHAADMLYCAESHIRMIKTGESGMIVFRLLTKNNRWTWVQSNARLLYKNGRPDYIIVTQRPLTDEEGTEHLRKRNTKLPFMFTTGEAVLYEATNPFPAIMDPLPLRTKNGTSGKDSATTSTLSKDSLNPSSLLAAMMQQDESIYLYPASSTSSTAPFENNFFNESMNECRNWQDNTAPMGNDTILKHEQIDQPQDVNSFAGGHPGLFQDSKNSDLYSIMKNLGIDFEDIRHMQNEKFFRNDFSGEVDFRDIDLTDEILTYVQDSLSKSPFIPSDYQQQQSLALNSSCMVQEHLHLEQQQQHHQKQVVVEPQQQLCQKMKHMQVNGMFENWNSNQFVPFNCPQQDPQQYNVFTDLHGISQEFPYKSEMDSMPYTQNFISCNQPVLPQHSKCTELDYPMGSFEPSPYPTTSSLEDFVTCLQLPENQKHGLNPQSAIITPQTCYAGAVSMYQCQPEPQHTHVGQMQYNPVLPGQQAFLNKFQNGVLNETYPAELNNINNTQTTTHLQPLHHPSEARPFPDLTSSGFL
In short: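 Values derive from bidirectional fitting against DMSO negative control. Underlying signal: cis-element reporter mRNA in transiently transfected HepG2, harvested 24 h post-dose and measured by RT-PCR plus capillary electrophoresis.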

[20] = target: Transcription factor E2F1 (Homo sapiens) (UniProt Q01094); test: ATG_E2F_CIS: Attagene CIS-FACTORIAL HepG2 Assay for human E2F Transcription Factor 1 (AID 2282935); conditions: HepG2 Attagene cis-reporter, E2F reporter RNA transcripts; actives raise or lower the signal
Transcription factor E2F1 (Homo sapiens), sequence (Q01094 whole entry, looked up): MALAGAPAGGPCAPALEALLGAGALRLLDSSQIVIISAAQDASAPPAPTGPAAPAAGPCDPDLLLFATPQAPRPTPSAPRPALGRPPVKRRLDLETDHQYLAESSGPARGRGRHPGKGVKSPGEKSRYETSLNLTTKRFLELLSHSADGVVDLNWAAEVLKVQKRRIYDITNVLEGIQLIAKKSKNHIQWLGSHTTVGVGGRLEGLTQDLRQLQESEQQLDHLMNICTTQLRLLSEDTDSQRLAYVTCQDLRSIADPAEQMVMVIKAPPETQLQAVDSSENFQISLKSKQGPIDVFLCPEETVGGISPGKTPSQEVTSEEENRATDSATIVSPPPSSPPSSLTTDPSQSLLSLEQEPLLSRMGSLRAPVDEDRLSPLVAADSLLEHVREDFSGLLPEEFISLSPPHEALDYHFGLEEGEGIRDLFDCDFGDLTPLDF
In short: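 Multiplexed cis-reporter assay: HepG2, transient transfection, 24 h dosing, mRNA quantitation by labeled RT-PCR and CE.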

CCCCCCCCOC(=O)c1ccc(C(=O)OCCCCCCCC)c(C(=O)OCCCCCCCC)c1
outcome [1]: inactive
outcome [2]: inactive
outcome [3]: inactive
outcome [4]: inactive
outcome [5]: inactive
outcome [6]: inactive
outcome [7]: inactive
outcome [8]: inactive
outcome [9]: inactive
outcome [10]: inactive
outcome [11]: inactive
outcome [12]: inactive
outcome [13]: inactive
outcome [14]: inactive
outcome [15]: inactive
outcome [16]: inactive

O=[N+]([O-])c1ccc(Oc2ccc(Cl)cc2Cl)cc1
outcome [1]: inactive
outcome [2]: inactive
outcome [4]: inactive
outcome [5]: inactive
outcome [6]: inactive
outcome [7]: inactive
outcome [8]: inactive
outcome [9]: inactive
outcome [17]: inactive
outcome [10]: inactive
outcome [11]: inactive
AC50 [18]: 100 µM (active)
AC50 [12]: 48.1 µM (active)
AC50 [19]: 68.6 µM (active)
outcome [14]: inactive
AC50 [15]: 56.4 µM (active)

O=Cc1ccco1
outcome [1]: inactive
outcome [2]: inactive
outcome [4]: inactive
outcome [5]: inactive
outcome [6]: inactive
outcome [7]: inactive
outcome [8]: inactive
outcome [9]: inactive
outcome [17]: inactive
outcome [10]: inactive
outcome [11]: inactive
outcome [18]: inactive
outcome [12]: inactive
outcome [19]: inactive
outcome [13]: inactive
outcome [14]: inactive
outcome [15]: inactive
outcome [16]: inactive

Cc1cccc(N)c1N
AC50 [1]: 56.3 µM (active)
outcome [2]: inactive
outcome [4]: inactive
AC50 [5]: 44.5 µM (active)
outcome [6]: inactive
outcome [7]: inactive
outcome [8]: inactive
outcome [9]: inactive
outcome [17]: inactive
AC50 [10]: 158 µM (active)
outcome [11]: inactive
AC50 [18]: 30.3 µM (active)
outcome [12]: inactive
AC50 [13]: 30.5 µM (active)
outcome [14]: inactive
outcome [15]: inactive
AC50 [16]: 106 µM (active)

CC(C)(C)OOC(=O)c1ccccc1
AC50 [1]: 35.1 µM (active)
AC50 [2]: 20.1 µM (active)
AC50 [3]: 23.1 µM (active)
outcome [4]: inactive
AC50 [5]: 16.4 µM (active)
AC50 [6]: 50 µM (active)
outcome [7]: inactive
AC50 [8]: 21.5 µM (active)
AC50 [9]: 54 µM (active)
outcome [10]: inactive
outcome [11]: inactive
outcome [12]: inactive
outcome [19]: inactive
AC50 [13]: 130 µM (active)
outcome [14]: inactive
outcome [15]: inactive
outcome [16]: inactive

CCCSC(=O)N(CCC)CCC
outcome [1]: inactive
outcome [2]: inactive
outcome [3]: inactive
outcome [4]: inactive
outcome [5]: inactive
outcome [6]: inactive
outcome [7]: inactive
outcome [8]: inactive
outcome [9]: inactive
outcome [10]: inactive
outcome [11]: inactive
outcome [12]: inactive
outcome [13]: inactive
outcome [14]: inactive
outcome [15]: inactive
outcome [20]: inactive

CCN(CC)N=O
outcome [1]: inactive
outcome [2]: inactive
outcome [4]: inactive
outcome [5]: inactive
outcome [6]: inactive
outcome [7]: inactive
outcome [8]: inactive
outcome [9]: inactive
outcome [17]: inactive
outcome [10]: inactive
outcome [11]: inactive
outcome [18]: inactive
outcome [12]: inactive
outcome [19]: inactive
outcome [13]: inactive
outcome [14]: inactive
outcome [15]: inactive
outcome [16]: inactive
outcome [20]: inactive

O=C(Oc1ccc(Br)cc1)N1CCN2CCC1CC2
AC50 [1]: 101 µM (active)
outcome [2]: inactive
outcome [4]: inactive
outcome [5]: inactive
outcome [6]: inactive
outcome [7]: inactive
AC50 [8]: 103 µM (active)
outcome [9]: inactive
outcome [17]: inactive
outcome [10]: inactive
outcome [11]: inactive
outcome [12]: inactive
outcome [19]: inactive
outcome [14]: inactive
outcome [15]: inactive
outcome [16]: inactive
